From PubChem
TDP1 cell CPT = DT40-hTDP1 cell growth loss with CPT. actives 12% (n = 420,000). AID 686979. Potency, µM (top dose mostly 46.2 µM), without a hit: top-dose activity change, negative = growth inhibition, most hits filed as inhibitors. chicken DT40 Tdp1-/-;hTDP1 cells + 20 nM CPT, ATP luminescence, 48 h; further: potency means the concentration at half of the fitted maximal effect; nearly all actives have a fitted effect of over 55% in size
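Chicken DT40 Tdp1-/- cells stably complemented with human TDP1 were seeded at 400 cells/well in medium containing 20 nM camptothecin, exposed to pin-transferred compounds, and grown at 37 °C for at least 48 hr. Viability was read as ATP luminescence.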
HT1080 IDH1KD tx = toxicity to HT-1080 IDH1 knockdown cells (counter line); actives 2% (n = 360,000); HT-1080 IDH1 knockdown viability, ATP luminescence, 48 h; Potency, µM (highest dose often 46.1 µM), for inactives: at the highest dose activity, negative = toxicity, hits mostly cytotoxic;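 further: potency means the concentration at half of the fitted maximal effect; 0% = DMSO wells and -100% = cell-free medium wells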
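Using the IDH1-knockdown HT-1080 line run in the same batch and compound series as the NT line, viability after 48 h at 37 °C was determined by CellTiter-Glo luminescence and expressed as % activity.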
DT40 TDP1 no CPT = qHTS for Inhibitors of human tyrosyl-DNA phosphodiesterase 1 (TDP1): qHTS in cells in absence of CPT; actives 15% (n = 420,000); AID 686978, 2013; DT40 Tdp1-/- hTDP1 cells, no CPT, ATP luminescence, 48 h; Potency, µM (doses to about 46.2 µM), for the others: top-dose activity change, negative = growth inhibition, hits mostly inhibitors; further: potency means the concentration at half of the fitted maximal effect; nearly all actives have a fitted effect of over 55% in size
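Chicken DT40 Tdp1-/- cells stably complemented with human TDP1 were seeded at 400 cells/well with DMSO in place of 20 nM camptothecin. After compound pinning, cells grew at least 48 hr at 37 °C; viability read by CellTiter-Glo luminescence.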
HT1080-NT tox = kills 2HG-producing HT-1080-NT fibrosarcoma cells; HT-1080-NT fibrosarcoma viability, CellTiter-Glo ATP luminescence, 48 h; Potency, µM (doses to about 46.1 µM), without a hit: at the highest dose activity, negative = less viability, actives largely listed as cytotoxic; actives 1.6% (n = 360,000);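 further: NT is the 2HG producing partner of a matched IDH1 knockdown line; potency means the concentration at half of the fitted maximal effect; 0% = DMSO-treated cells and -100% = media-only wells without cells; nearly all actives have a fitted effect of over 55% in size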
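Read-out is CellTiter-Glo luminescence after 10 minutes at room temperature, following 48 hours' compound treatment of HT-1080-NT cells (750 cells/well, RPMI, 5% FBS, 37 degrees C).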
ELG1 repair inh = inhibitors of ELG1-dependent DNA repair in HEK293T cells; HEK293T ELG1-luciferase reporter, luminescence, 16 h; DNA damage induced by 5-fluorouridine; AID 504467; actives 2.3% (n = 330,000); Potency, µM (highest dose often 46.1 µM), for the others: top-dose activity change, negative = inhibition, most hits filed as inhibitors; further: potency means the concentration at half of the fitted maximal effect; nearly all actives have a fitted effect of over 55% in size
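Step one: seed 2,000 cells per well. Step two: pin-transfer compound or DMSO alongside 5-fluorouridine. Step three: incubate 16 hr, 37 °C, 5% CO2. Step four: add ONE-Glo, wait 30 min, read luminescence.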
IL-1B inflam inh = blocks inflammasome-driven IL-1 beta release; actives 4.7% (n = 360,000); activity change, % at 57.5 µM; AID 743279; THP-1 LPS/ATP IL-1B secretion, AlphaLISA, 16 h; stronger effect = lower value; in the data active means activity change below about -50%; inconclusive means mostly about -30% to -49%
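THP-1 cells pretreated 1 hr with compounds (up to 57.5 uM final), then stimulated with LPS (250 ng/mL final) plus ATP (1.25 mM final); secreted IL-1B measured by AlphaLISA after 16 hr, decreased signal indicating inhibition.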
* = called active by the depositor; ? = inconclusive; / = not tested or not shown. Rows were chosen to be rich in hits. Some 19% of all compounds tested hit in one or more screens of this group. Unless noted, the call rests on the fitted dose curve; in most records, active means well fitted curve in the direction sought with a large enough effect; inconclusive means small, poorly fitted or top-dose-only effect, or another doubt; inactive means no such curve, though single readings can be large; an effect the other way counts as inactive or inconclusive. Unless noted, on the % scale 0 is the no-effect control and ±100 the full control effect.

SMILES	TDP1 cell CPT	HT1080 IDH1KD tx	DT40 TDP1 no CPT	HT1080-NT tox	ELG1 repair inh	IL-1B inflam inh
O=C(NCCCSc1ccccc1)c1cc(Br)ccc1O	?	18µM*	?	?	-1%	-2
CCN(CC)CCN1C(=O)C(=O)/C(=C(/O)c2ccc(S(=O)(=O)N3CCOCC3)cc2)C1c1ccc(C)cc1 (configuration not stated)	4%	5%	0%	0%	8%	4
Cc1c(NC(=O)CN2C(=O)NC3(CCC(C)CC3)C2=O)c(=O)n(-c2ccccc2)n1C (configuration not stated)	8%	19%	10%	26%	15%	-15
O=C(C1CCCN(S(=O)(=O)c2ccccc2)C1)N1CCN(c2ccccc2)CC1 (configuration not stated)	?	-3%	?	0%	?	-6
CCCN(C1CCS(=O)(=O)C1)S(=O)(=O)c1ccc(F)cc1 (configuration not stated)	11%	2%	-17%	3%	12%	18
COc1ccc(Cl)cc1N(C)C(=O)Cn1cnc2sc(C)c(S(=O)(=O)N3CCN(c4ncccn4)CC3)c2c1=O	-25%	/	?	/	/	/
Cc1nn(C(=O)c2ccc3c(c2)OCO3)c(N)c1-c1ccccc1	-9%	5%	-22%	?	?	-9
COc1ccc(N(CC(=O)Nc2ccc(C)c(C)c2)S(=O)(=O)c2c(C)n[nH]c2C)cc1	?	-11%	?	-7%	?	-124*
O=S(=O)(c1cccc(F)c1)N1CCC(c2nc3ccccc3s2)CC1	9%	/	9%	/	/	/
COc1cccc(-n2c(CN3CCN(c4cccc(C)c4)C(C)C3)nc3ccc([N+](=O)[O-])cc3c2=O)c1 (configuration not stated)	-20%	-14%	?	-8%	12µM*	13
Cc1c(C(=O)NCc2ccc(C(C)C)cc2)sc(=O)n1Cc1ccc(S(=O)(=O)N(C)C)cc1	13µM*	?	9.2µM*	-15%	/	-25
COc1cc(-c2nc3cnccn3c2Nc2ccccc2)ccc1O	23µM*	-24%	18µM*	-9%	?	156
CSc1ccc(CCNC(=O)CCCn2c(=O)c3cccn3c3ccccc32)cc1	?	/	18µM*	/	/	/
COc1ccc(C(C(=O)NCc2ccccc2)N(Cc2ccco2)C(=O)c2snc(C(N)=O)c2N)cc1 (configuration not stated)	?	-12%	?	1%	21µM*	-15
CS(=O)(=O)N1CCCc2cc(C(=O)Nc3cccc(C(F)(F)F)c3)ccc21	?	/	18µM*	/	/	/
COc1ccc(Br)cc1CNC(=O)CN1C(=O)c2cccnc2Oc2ccc(C)cc21	?	/	12µM*	/	/	/
CCc1ccccc1NC(=O)c1ccc(=O)n(Cc2ccc(F)cc2)c1	-13%	/	-12%	/	/	/
CC(NC(=O)CN(C)Cc1cccc(Cl)c1)c1ccccc1 (configuration not stated)	-27%	-1%	?	-3%	11%	-17
O=C(Nc1ccccc1N1CCCCC1)c1ccc(Cl)c([N+](=O)[O-])c1	?	?	18µM*	?	18%	/
CCOC(=O)N1CCC(NC(=O)c2cc3cc4cc(OC)ccc4nc3o2)CC1	?	-27%	21µM*	-5%	23µM*	?
CCC(C)Sc1nc2c(c(=O)[nH]c(=O)n2C)n1CC(O)COc1ccccc1C (configuration not stated)	-30%	-18%	?	-13%	16µM*	9
COc1ccc(-c2cc3nc(-c4ccccc4)cc(C(F)(F)F)n3n2)cc1	8%	/	-11%	/	/	/
O=C(CN1CCC(n2nnc3cc(C(F)(F)F)ccc32)CC1)Nc1ccc2c(c1)OCCO2	?	?	?	-24%	?	-9
Cc1ccsc1/C=N/Nc1nc2ccccc2[nH]1	?	-2%	?	-17%	?	35
Cn1c(SCc2ccc(F)cc2)nc2ccc(C(=O)NCc3ccc(F)cc3)cc21	16µM*	/	16µM*	/	/	/
SMILES	TDP1 cell CPT	HT1080 IDH1KD tx	DT40 TDP1 no CPT	HT1080-NT tox	ELG1 repair inh	IL-1B inflam inh
COc1ccc(N2CCN(C(=O)C(=O)c3cn(CC(=O)N4CCCC4)c4ccccc34)CC2)cc1	21µM*	-17%	?	-12%	/	26
Cc1ccc2ccccc2c1NC(=O)c1ccco1	?	13%	2%	1%	10%	13
O=S(=O)(c1ccc(F)cc1)c1nc(-c2ccco2)oc1NCCCn1ccnc1	9%	-9%	0%	-10%	/	-29
CC1(C)CC(=O)c2cnc(NC(=O)Cc3ccc(Cl)cc3)nc2C1	?	30%	23µM*	18%	13%	18
N#Cc1ccc(C(=O)CSc2n[nH]c(=O)n2-c2cccnc2)cc1	-5%	21%	?	6%	13%	/
CCn1cc([N+](=O)[O-])c(C(=O)Nc2nc3ccc(OC)cc3s2)n1	-14%	-1%	-4%	?	?	-59*
CC1CCCC(NC(=O)C2CCCN2S(=O)(=O)c2cccc3nsnc23)C1C (configuration not stated)	?	3%	15µM*	0%	?	-3
S=C(NN=Cc1ccccn1)N(Cc1ccccn1)Cc1ccccn1	0.65µM*	?	0.92µM*	-21%	/	59
CCOC(=O)C1(CC2CCCCO2)CCN(Cc2nccn2-c2cccc(C)c2)CC1 (configuration not stated)	?	7%	?	-6%	-6%	10
O=C(Nc1scc(-c2ccccc2)c1C(=O)O)c1ccccc1F	-18%	-10%	-5%	-20%	?	-14
COc1ccc(S(=O)(=O)Nc2cccc(-c3ccc4nncn4n3)c2)cc1	3.7µM*	10µM*	2.6µM*	16µM*	-13%	27
O=C(c1cc(Cl)nc2ccccc12)N(Cc1nnc(-c2ccccc2Cl)o1)C1CC1	16µM*	-10%	21µM*	-6%	/	-7
O=C(Cc1ccc([N+](=O)[O-])cc1)N1CCN(c2ccc([N+](=O)[O-])cc2)CC1	18µM*	-13%	7.3µM*	-4%	-12%	-14
COc1ccc(-c2nc(CSCC(=O)N3CCN(c4cccc(C)c4C)CC3)c(C)o2)cc1OC	18µM*	/	23µM*	/	/	/
C#CCNC(=O)C[C@@H]1C[C@@]2(C(=O)OCC)CCCC=C2N(CCCCCCCC)C1=O	16µM*	?	13µM*	?	/	?
C=C1C(=O)[C@]23C[C@H]1CCC2[C@@]1(C)C(C[C@@H]3O)[C@](C)(C(=O)O)C[C@H](O)[C@@H]1O (some centres not stated)	2%	-2%	8%	28%	/	1
Cc1nc(CC(=O)c2ccc(O)c(C)c2O)cs1	-5%	15%	3%	3%	?	-14
CN(C)c1ccc(C2C=Cc3ccccc32)c2ccccc12 (configuration not stated)	-19%	/	?	/	/	/
